Assay [1] addresses T1, Inhibitor of nuclear factor kappa-B kinase subunit epsilon (Homo sapiens) (UniProt Q14164).
T1 sequence (whole entry): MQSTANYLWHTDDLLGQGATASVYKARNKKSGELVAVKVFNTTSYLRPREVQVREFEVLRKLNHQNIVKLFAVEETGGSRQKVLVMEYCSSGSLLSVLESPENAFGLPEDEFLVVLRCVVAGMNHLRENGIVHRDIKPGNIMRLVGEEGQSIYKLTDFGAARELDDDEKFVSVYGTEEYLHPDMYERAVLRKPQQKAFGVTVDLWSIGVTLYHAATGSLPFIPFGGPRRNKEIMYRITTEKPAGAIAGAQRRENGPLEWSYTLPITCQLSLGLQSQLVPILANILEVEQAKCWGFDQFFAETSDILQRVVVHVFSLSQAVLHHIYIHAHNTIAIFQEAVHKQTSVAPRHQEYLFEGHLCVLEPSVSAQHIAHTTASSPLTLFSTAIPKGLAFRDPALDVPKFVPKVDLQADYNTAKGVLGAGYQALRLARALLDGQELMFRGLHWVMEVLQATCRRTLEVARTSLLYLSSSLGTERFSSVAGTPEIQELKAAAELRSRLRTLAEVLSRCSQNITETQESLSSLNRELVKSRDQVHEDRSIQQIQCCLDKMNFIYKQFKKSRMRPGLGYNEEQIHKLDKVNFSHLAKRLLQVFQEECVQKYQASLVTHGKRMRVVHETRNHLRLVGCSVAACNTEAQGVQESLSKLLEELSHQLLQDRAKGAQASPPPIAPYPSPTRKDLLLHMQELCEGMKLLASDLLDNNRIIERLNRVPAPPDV
The settings on record: at 1 µM.

In assay [2] the target is T2, Serine/threonine-protein kinase Nek1 (Homo sapiens) (UniProt Q96PY6).
T2 sequence (whole entry): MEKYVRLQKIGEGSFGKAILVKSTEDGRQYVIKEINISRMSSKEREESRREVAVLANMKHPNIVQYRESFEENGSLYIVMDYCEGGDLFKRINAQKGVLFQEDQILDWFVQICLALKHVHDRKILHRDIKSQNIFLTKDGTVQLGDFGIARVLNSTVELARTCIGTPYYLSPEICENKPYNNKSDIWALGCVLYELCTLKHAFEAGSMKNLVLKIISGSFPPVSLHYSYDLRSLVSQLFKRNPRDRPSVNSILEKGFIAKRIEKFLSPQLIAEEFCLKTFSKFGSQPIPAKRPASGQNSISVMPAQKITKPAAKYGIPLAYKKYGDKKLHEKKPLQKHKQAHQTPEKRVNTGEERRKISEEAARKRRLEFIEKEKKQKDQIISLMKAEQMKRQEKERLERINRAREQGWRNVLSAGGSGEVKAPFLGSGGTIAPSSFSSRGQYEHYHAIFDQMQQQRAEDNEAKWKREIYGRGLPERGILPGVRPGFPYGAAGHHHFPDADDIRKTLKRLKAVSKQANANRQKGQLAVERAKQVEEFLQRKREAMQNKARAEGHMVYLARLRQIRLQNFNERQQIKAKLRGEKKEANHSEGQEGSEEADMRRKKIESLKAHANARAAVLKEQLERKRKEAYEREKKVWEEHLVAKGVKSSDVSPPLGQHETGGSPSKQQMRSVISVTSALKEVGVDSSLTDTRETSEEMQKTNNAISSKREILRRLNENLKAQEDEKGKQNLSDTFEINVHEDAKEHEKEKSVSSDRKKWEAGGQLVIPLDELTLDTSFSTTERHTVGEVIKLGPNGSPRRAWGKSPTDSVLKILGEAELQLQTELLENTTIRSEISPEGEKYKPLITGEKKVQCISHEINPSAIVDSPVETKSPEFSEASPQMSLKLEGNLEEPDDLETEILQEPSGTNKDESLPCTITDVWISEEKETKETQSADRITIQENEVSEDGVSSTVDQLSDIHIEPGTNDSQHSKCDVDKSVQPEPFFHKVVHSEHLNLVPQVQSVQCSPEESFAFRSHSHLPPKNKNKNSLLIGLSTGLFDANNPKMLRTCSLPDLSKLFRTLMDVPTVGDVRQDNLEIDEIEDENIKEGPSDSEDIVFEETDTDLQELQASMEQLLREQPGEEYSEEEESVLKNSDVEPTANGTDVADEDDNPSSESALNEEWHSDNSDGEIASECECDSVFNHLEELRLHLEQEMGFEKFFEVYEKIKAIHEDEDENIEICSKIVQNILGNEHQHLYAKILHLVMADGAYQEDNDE
The settings on record: at 0.1 µM.

Assay [3] deals with T2, Serine/threonine-protein kinase Nek1 (Homo sapiens). The settings on record: at 1 µM.
The target of assay [4] is T3, Serine/threonine-protein kinase Nek2 (Homo sapiens) (UniProt P51955).
T3 sequence (whole entry): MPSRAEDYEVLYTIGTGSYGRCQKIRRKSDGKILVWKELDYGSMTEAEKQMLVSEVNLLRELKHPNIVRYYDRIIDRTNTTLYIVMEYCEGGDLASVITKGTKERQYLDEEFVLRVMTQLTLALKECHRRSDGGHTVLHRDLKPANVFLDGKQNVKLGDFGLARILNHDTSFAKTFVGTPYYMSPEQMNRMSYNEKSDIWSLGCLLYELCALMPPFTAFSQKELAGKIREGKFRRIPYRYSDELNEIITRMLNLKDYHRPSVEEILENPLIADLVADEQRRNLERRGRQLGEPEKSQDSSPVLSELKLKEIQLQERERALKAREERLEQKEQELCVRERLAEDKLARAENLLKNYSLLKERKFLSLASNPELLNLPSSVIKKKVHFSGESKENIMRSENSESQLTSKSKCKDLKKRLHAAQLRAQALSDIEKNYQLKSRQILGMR
The settings on record: at 0.1 µM.

The target in assay [5] is T3, Serine/threonine-protein kinase Nek2 (Homo sapiens). The settings on record: at 1 µM.
For assay [6], the target named is Serine/threonine-protein kinase Nek6 (Homo sapiens) (UniProt Q9HC98). The settings on record: at 0.1 µM.
Chain of Serine/threonine-protein kinase Nek6 (Homo sapiens) (Q9HC98 whole entry): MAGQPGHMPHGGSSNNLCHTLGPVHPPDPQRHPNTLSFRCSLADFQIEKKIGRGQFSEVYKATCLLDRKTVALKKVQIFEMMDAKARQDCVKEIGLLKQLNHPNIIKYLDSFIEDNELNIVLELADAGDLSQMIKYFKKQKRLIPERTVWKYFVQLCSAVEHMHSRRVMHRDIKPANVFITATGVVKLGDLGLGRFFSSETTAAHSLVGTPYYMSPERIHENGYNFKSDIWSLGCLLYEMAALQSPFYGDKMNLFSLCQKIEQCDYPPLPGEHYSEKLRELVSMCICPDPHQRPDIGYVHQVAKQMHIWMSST
Assay [7] has the same target. As to conditions: at 1 µM.
Assay [8] addresses Serine/threonine-protein kinase Nek7 (Homo sapiens) (UniProt Q8TDX7). As to conditions: at 0.1 µM.
The target is the same in assay [9]. The settings on record: at 1 µM.
In assay [10] the target is T4, Serine/threonine-protein kinase Nek9 (Homo sapiens) (UniProt Q8TD19).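 Note: reported value is the mean percent inhibition of NEK9.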
T4 sequence (whole entry): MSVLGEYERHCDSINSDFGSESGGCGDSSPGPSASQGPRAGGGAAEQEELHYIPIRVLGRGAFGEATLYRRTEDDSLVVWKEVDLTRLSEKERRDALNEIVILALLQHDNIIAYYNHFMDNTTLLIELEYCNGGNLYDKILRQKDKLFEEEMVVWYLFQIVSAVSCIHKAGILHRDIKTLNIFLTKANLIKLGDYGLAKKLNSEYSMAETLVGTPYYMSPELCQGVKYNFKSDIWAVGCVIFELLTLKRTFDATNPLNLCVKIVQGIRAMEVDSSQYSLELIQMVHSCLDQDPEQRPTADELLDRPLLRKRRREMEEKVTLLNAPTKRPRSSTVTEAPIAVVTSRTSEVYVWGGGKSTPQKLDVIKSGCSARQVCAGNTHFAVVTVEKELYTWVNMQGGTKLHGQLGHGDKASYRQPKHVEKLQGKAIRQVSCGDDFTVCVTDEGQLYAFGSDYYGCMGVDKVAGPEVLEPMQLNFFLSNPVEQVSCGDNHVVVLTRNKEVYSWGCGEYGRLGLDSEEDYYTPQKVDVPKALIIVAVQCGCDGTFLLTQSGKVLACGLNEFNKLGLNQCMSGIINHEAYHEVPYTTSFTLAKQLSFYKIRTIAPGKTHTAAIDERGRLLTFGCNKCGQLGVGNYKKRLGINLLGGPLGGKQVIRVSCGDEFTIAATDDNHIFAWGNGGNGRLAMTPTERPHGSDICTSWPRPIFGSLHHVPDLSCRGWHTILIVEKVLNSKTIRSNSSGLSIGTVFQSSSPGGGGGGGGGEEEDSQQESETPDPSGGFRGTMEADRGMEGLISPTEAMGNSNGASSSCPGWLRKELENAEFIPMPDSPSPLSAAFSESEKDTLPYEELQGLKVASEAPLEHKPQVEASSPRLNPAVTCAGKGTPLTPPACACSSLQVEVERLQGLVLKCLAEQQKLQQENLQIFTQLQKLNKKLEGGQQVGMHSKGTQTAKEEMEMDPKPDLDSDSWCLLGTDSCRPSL
As to conditions: at 0.1 µM.

Chain of Serine/threonine-protein kinase Nek7 (Homo sapiens) (Q8TDX7 whole entry, looked up): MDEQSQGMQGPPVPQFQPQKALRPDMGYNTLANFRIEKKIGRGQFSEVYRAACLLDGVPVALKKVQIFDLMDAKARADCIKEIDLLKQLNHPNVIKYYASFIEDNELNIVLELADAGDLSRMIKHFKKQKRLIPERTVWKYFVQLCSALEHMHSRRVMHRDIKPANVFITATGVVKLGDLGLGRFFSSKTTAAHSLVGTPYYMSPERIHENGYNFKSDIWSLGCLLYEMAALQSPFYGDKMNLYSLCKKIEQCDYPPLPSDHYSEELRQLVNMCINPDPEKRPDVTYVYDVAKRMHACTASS

For `CN1CCC(n2cnc(-c3ccc(F)cc3)c2-c2ccnc(N)n2)CC1`, the inhibition (in general, the relative decrease from the control value, in per cent) is 7.06% in assay [1]; -0.73% in assay [2]; 0.96% in assay [3]; 2.43% in [4]; 2.64% in assay [5]; 2.5% in [6]. The inhibition was 2.17% in [7], 3.21% in [8], 3.4% in assay [9] and 7.9% in [10].

Take `NS(=O)(=O)c1ccc(N/N=C2\C(=O)Nc3ccc4ncccc4c32)cc1`: the inhibition in [1] is 44.7%; in assay [2] it was 1.98%; in assay [3], 5.54%; in assay [4], 3.42%; in [5], 4.79%; in assay [6], -0.98%. Besides, the inhibition was -0.3% in assay [7], 4.59% in assay [8], 7.69% in assay [9] and 9.44% in assay [10].

As for `COc1cc(Nc2nccc(Nc3ccc4c(C)n[nH]c4c3)n2)cc(OC)c1OC`, the inhibition in [1] is 12.9%; in assay [2] it was 1.89%; in assay [3] it was 7.77%; in [4] it was 0.97%; in [5], 0.41%; in assay [6] it was -1.67%. For the same molecule, the inhibition is -0.68% in [7], 3.64% in [8], 2.17% in [9] and 0.16% in [10].

With `CCN(CC)S(=O)(=O)c1ccc(OC)c(Nc2ncc(-c3ccccc3)o2)c1`, the inhibition in assay [1] was 1.73%; in assay [2], -0.43%; in [3], 1.95%; in assay [4], 0.46%; in assay [5] it was -0.71%; in [6] it was 1.9%. The inhibition in assay [7] was 1.12%; in [8], -0.6%; in assay [9], -0.03%; in assay [10], 2.38%.

`CS(=O)(=O)CCNCc1coc(-c2ccc3ncnc(Nc4ccc(OCc5ccccc5)cc4)c3c2)c1`: the inhibition in assay [1] was determined as 4.57%; in assay [2], 2.15%; in assay [3], 3.07%; in assay [4], 4.2%; in [5] it was 2.21%; in assay [6] it was 1.54%. In addition, the inhibition in assay [7] was 2.23%; in assay [8], 2.37%; in assay [9] it was 3.98%; in assay [10], 8.97%.

As for `FC(F)(F)c1cccc(-c2nn3ncccc3c2-c2ccnc(Nc3ccc4c(c3)OCCO4)n2)c1`, the inhibition amounted to 2.87% in assay [1]; 1.52% in assay [2]; 0.83% in assay [3]; 3.63% in assay [4]; 3.89% in [5]; 0.6% in assay [6]. The inhibition in assay [7] was -0.45%; in assay [8], 4.18%; in assay [9] it was 2.91%; in assay [10], 3.97%.

For the molecule `COc1ccc(-c2cc(-c3c[nH]nc3-c3ccccn3)ccn2)cc1`, the inhibition in assay [1] was 9.71%; in [2], 2.15%; in assay [3], 3.74%; in [4], 5.8%; in assay [5], 4.88%; in assay [6] it was 2.87%. Moreover, the inhibition was 4.34% in assay [7], 2.27% in [8], 3.19% in assay [9] and 7.56% in assay [10].

As to `Clc1ccc(-c2nn3ncccc3c2-c2ccnc(Nc3ccccc3)n2)cc1`, the inhibition in assay [1] was -3.51%; in [2], 1.79%; in assay [3], 1.38%; in assay [4] it was 2.53%; in [5], 1.79%; in assay [6], 2.55%. For the same molecule, the inhibition in assay [7] amounted to 2.29%; in assay [8], 2.07%; in assay [9], 1.34%; in [10], 5.9%.

For the molecule `CS(=O)(=O)CCNCc1ccc(-c2ccc3ncnc(Nc4ccc(OCc5ccccc5)c(C(F)(F)F)c4)c3c2)o1`, the inhibition came out at 5.28% in [1]; 1.71% in [2]; 1.9% in assay [3]; 4.27% in assay [4]; 5.33% in assay [5]; 0.91% in [6]. The inhibition was -0.61% in [7], 2.28% in assay [8], 4.17% in assay [9] and 7.54% in assay [10].
